Screens as filed in PubChem BioAssay.
Only some compounds are listed: those with a hit (about 2.8% of all), similar ones and a draw of the others.
MBNL1 CUG block: MBNL1-poly(CUG) RNA binding inhibition; TR-FRET MBNL1-His/biotin-(CUG)12 binding, 665/545 ratio; Potency, µM (highest dose often 57.5 µM), inactives show at the top dose activity change, negative = inhibition, most hits filed as inhibitors; 280,000 compounds, 0.036% hits; AID 2675; active = well fitted inhibition curve with a large enough effect in the signal ratio, with a control signal flat, not every such curve was filed as active; inconclusive = small, poorly fitted or top-dose-only effect, or effect the other way, or a change in a side signal; inactive = no such curve, though single readings can be large or run the other way; the % refers to the signal ratio; note: potency is the fitted concentration of half-maximal effect; % is set by controls: 0 for no effect and ±100 for the full control effect
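His-tagged MBNL1 binding to biotinylated (CUG)12 RNA was measured by TR-FRET using terbium anti-His antibody (0.055 ng/ul final) and streptavidin-XL665 (5 nM final). Compounds were titrated 92 nM to 58 uM; 60 min at room temperature.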
DRD3 agonist: D3 dopamine receptor (human) agonism | max activation, % | AID 652048 | D3R DiscoveRx beta-arrestin cells, luminescence, 90 min | P35462 | 410,000 compounds, 0.58% hits; in the data active = max activation above about 30%; note: 0% is about no effect
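Agonist-mode cell screen: cells plated at 1500/well and incubated overnight at 37 °C, then exposed to library compounds for 90 min at 37 °C. Detection reagent was added for 30–60 min at room temperature, and luminescence was read.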
PTHR1 agonist: agonists of human PTHR1 parathyroid hormone receptor. Q03431. 410,000 compounds, 0.075% hits. Potency, µM (series often up to 115 µM), for inactives: at the highest dose activation, hits mostly activators. AID 743266. HEK293 GP2 PTHR1 cells, GloSensor cAMP luminescence, 1 h; note: potency is the fitted concentration of half-maximal effect; nearly all actives have a fitted effect of over 55% in size
Target sequence (Q03431 whole entry, looked up): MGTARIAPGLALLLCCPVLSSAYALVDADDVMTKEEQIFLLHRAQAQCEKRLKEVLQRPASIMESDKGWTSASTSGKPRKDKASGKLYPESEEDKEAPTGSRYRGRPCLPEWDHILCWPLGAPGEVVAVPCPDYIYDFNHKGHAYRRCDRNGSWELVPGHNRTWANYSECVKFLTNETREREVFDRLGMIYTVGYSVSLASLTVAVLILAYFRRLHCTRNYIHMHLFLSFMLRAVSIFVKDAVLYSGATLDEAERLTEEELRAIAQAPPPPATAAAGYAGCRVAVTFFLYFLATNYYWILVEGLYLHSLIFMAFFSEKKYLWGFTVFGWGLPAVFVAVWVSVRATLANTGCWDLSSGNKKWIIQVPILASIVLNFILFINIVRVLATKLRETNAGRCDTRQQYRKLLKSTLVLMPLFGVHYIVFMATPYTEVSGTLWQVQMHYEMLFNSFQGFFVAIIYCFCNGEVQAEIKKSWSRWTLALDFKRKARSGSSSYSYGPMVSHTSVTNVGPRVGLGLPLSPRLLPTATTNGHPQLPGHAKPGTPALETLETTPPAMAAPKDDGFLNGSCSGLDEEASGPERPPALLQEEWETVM
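HEK-293-derived GP2 cells expressing PTHR1 and a GloSensor cAMP reporter, 3,000/well, plated overnight, given luciferin plus IBMX (each 0.5 mM as added) for 1 h at 37 °C, then compound for 1 h at 37 °C. Luminescence was read after 15 min at room temperature.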
DRD3 antagonist: D3 dopamine receptor (human) antagonism; D3R cells, DiscoveRx beta-arrestin luminescence, antagonist mode; hits give low values; P35462; 360,000 compounds, 2.5% hits; max response, negative = inhibition, %; in the data active = max response below about -50%; inconclusive = no clear call, values can overlap the other calls; note: % is set by controls: 0 for no effect and ±100 for the full control effect
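Cells expressing the human receptor were seeded at 1500 cells/well, incubated overnight at 37 degrees C in 5% CO2, then exposed to library compounds with dopamine controls for 90 minutes at 37 degrees C before luminescent detection.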
CBFb-RUNX1 inh: inhibitors of human CBF-beta and RUNX1 interaction. AlphaScreen CBFb-His/RUNX1-biotin binding, biochemical. Potency, µM (doses to about 59.8 µM), inactives show top-dose activity, negative = inhibition, actives largely listed as inhibitors. 230,000 tested, under 10 active. AID 1477; note: % of control where 0% means no effect
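AlphaScreen proximity signal reports loss of binding between His-tagged CBF-beta and biotin-labelled RUNX1, each at 30 nM. Proteins are pre-associated for 20 minutes, compounds added for 15 minutes, then beads for 90 minutes, all at ambient temperature.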
Integrin act MD: activators of alpha7 integrin expression for muscular dystrophy. alpha7betagal myoblasts, beta-gal FDG fluorescence, 48 h. Potency, µM (doses to about 38.3 µM), inactives show at the highest dose activation, actives largely listed as activators. 350,000 compounds, 0.064% hits. AID 624291;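 note: potency is the fitted concentration of half-maximal effect; 100% = response of the positive control SU9516; nearly all actives have a fitted effect of over 60% in size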
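alpha7betagal+/- myoblasts (passage 13, 250/well) treated 48 h at 37C with compounds at 1:260 dilution of DMSO stock. Lysed, then beta-galactosidase activity read as FDG fluorescence (ex 480/em 540) after 30 min, with pre-read for autofluorescence.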
The depositor's hits bear a star; i = inactive; ? = inconclusive; . = not tested or not shown; ! = not confirmed by another sample; [ ] = dose if it differs, or a comment. Unless noted, calls come from the whole dose curve; as a rule, active = well fitted curve in the direction sought with a large enough effect; inconclusive = small, poorly fitted or top-dose-only effect, or another doubt; inactive = no such curve, though single readings can be large; an effect the other way counts as inactive or inconclusive.

SMILES	MBNL1 CUG block	DRD3 agonist	PTHR1 agonist	DRD3 antagonist	CBFb-RUNX1 inh	Integrin act MD
O=c1nc2ccccc2c2n1CC(CN1CCN(c3ccc(F)cc3)CC1)N2 (stereo not drawn)	?	-14	i	-21	19%	30%
CCOc1ccccc1NC(=O)c1cccc2c1C(=O)N(C1CCCCC1)C2	2%	3	-14%	7	.	3.2µM*
CCn1cc(C(=O)NC(C)C23CC4CC(CC(C4)C2)C3)cn1 (stereo not drawn)	5%	-8	-28%	-5	8%	7%
COc1ccc(NC(=O)CSc2nnc(Cc3cccs3)n2-c2ccc(C)cc2)cc1	0%	81*	-16%	54	1%	-27%
CS(=O)(=O)c1ccccc1-c1nnc(NC(=O)c2ccc3ncsc3c2)o1	.	-3	i	-4	.	-5%
Cn1c(CCN2CCN(c3ccccn3)CC2)nc2cc(NS(=O)(=O)c3ccc(Cl)cc3)ccc21	-22%	-10	i	-69*	.	0%
Cc1cc(C(=O)N/N=C/c2cc(Br)cc([N+](=O)[O-])c2O)c2ccccc2n1	20%	-14	i	-94*	.	19%
Cc1ccc(S(C)=O)cc1-n1c(=O)n(Cc2ccccc2)c(=O)c2[nH]cnc21 (stereo not drawn)	14%	-31	-10%	-104*	.	-68%
CC(C)(C)n1nnnc1CN1CCN(C(c2ccccc2)c2ccccc2)CC1	?	1	-11%	16	6%	-45%
CN(CCOc1ccc(Br)cc1)CC(O)c1ccccc1 (stereo not drawn)	-12%	-13	i	-18	.	-32%
CCc1ccc(Nc2n[n+](-c3ccccc3)c(-c3cc(OC)c(OC)cc3Br)s2)cc1	25%	-9	i	-51*	.	10%
CC1CCCN(CCCNC(=O)c2nn(C)c3c2CSc2ccccc2-3)C1 (stereo not drawn)	-4%	-17	i	-66*	.	-48%
O=Nc1nc2ncccn2c1-c1ccccc1	.	-14	-16%	-57*	.	-49%
O=C(NC(NC(=S)Nc1c(Cl)cccc1Cl)C(Cl)(Cl)Cl)OCc1ccccc1 (stereo not drawn)	.	-17	-35%	-69*	10%	-41%
Cc1noc(C)c1C(=O)OCC(=O)Nc1cccc(F)c1	.	-7	i	-62*	.	3%
CCCN[C@H]1CCc2nc(N)sc2C1	.	88*	-16%	5	.	.
CCCN(CCO)Cc1ccc(Cl)c(Cl)c1	1%	-32	i	-59*	1%	-7%
CCCCN(c1ccccc1)S(=O)(=O)c1cccc(C(=O)Nc2c(C)n(C)n(-c3ccccc3)c2=O)c1	.	-16	-66%	?	.	2%
CCOC(=O)c1ccc(CC(=O)c2ccc(O)cc2O)o1	5%	32*	i	29	-7%	-38%
O=C(NCCN1CCN(c2cccc(Cl)c2)CC1)Nc1ccccc1	-5%	-4	0%	-91*	.	-1%
COc1ccc(OCCCCN(C)Cc2ccccc2)cc1	-1%	-27	i	-29	.	5%
CCOc1ccccc1N(C)C(=O)NCc1noc2ccccc12	.	-5	?	.	.	.
COc1ccc(C(CNC(=O)COc2cccc(C(F)(F)F)c2)N2CCCC2)cc1 (stereo not drawn)	.	-26	-87%	-107*	.	23%
COc1ccc(C(CNC(=O)c2oc3cc(C)c(C)cc3c2C)N2CCCCC2)cc1 (stereo not drawn)	0%	-17	-8%	?	.	30%
Cc1ccc(S(=O)(=O)Nc2ccc3c(c2)nc(CCN2CCOCC2)n3C)cc1	2%	-7	i	-3	-6%	-17%
SMILES	MBNL1 CUG block	DRD3 agonist	PTHR1 agonist	DRD3 antagonist	CBFb-RUNX1 inh	Integrin act MD
Cn1nccc1C(=O)N1CCN(S(=O)(=O)c2ccc(Br)s2)CC1	-6%	7	-64%	24	.	2%
CC1(C)OC(C(O)(c2cccc3c2oc2ccccc23)c2cccc3c2oc2ccccc23)C(C(O)(c2cccc3c2oc2ccccc23)c2cccc3c2oc2ccccc23)O1 (stereo not drawn)	.	.	.	.	1%[13.1 µM]	.
Cc1ccc(-c2c(C)n3c4c(=O)n(C)c(=O)n(C)c4nc3n2CCCO)cc1	.	37*	-33%	.	.	.
COc1cc2c(cc1OC)CN(C(=O)CCNC(=O)c1ccc(Br)cc1)CC2	.	-29	-7%	2	.	12%
Cc1ccc(OCCC(=O)Nc2ccc3c(c2)OCCCO3)cc1	.	-2	-9%	3	.	-22%
COc1ccccc1-c1nnc(NC(=O)CSc2nncn2C)s1	-4%	-1	-17%	2	2%	7%
N#CC(C#N)=C1C=CC=CN1/C(=C\c1ccco1)C(=O)c1ccccc1	12%	-12	-31%	-106*	0%	0%
Cc1cc(C)cc(NC(=O)c2ccc(Cn3nc(C)c(Cl)c3C)o2)c1	6%	-2	-21%	66	-7%	-16%
O=C(OCC(O)CO)c1ccccc1Nc1ccnc2cc(Cl)ccc12 (stereo not drawn)	.	46*!	11%	49	10%	.
Cc1c(C(=O)NC2CCN(Cc3ccccc3)C2)oc2c(Cl)cccc12 (stereo not drawn)	4%	-20	-3%	-100*	.	-46%
CCN1CCN(C(c2ccccc2)c2nnnn2Cc2ccc(OC)cc2)CC1 (stereo not drawn)	-17%	-9	-93%	-14	12%	-43%
Cc1oc(-c2ccc(C(=O)NCc3ccccc3F)cc2)nc1COc1ccccc1	.	34*	-23%	.	.	.
COC(=O)c1ccccc1NC(=O)Cn1nnc2sc(-c3ccccc3)cc2c1=O	.	-1	i	.	.	.
O=C(CN1CCN(c2ncc(C(F)(F)F)cc2Cl)CC1)N1CCN(c2ncc(C(F)(F)F)cc2Cl)CC1	2%	0	-89%	-61*	-1%	-7%
CC1(C(=O)NCCCN2CCCC2=O)CCN1CCc1ccccc1 (stereo not drawn)	.	5	i	8	.	.
Cc1ccc(S(=O)(=O)N/N=C2/CC(c3ccccc3)Oc3ccccc32)cc1[N+](=O)[O-] (stereo not drawn)	-2%	-4	-26%	-83*	0%	17%
Cc1ccccc1OC1(C)CCN(Cc2ccc3ccccc3c2)C1 (stereo not drawn)	.	-9	1%	-11	.	.
Cc1cccc(NC(=S)NC2CC3CCCC(C2)N3Cc2cccs2)c1 (stereo not drawn)	0%	-29	i	-87*	-4%	-27%
COc1ccc(/C=N/NC(=O)c2cccc(O)c2)cc1Cn1nc(C)c([N+](=O)[O-])c1C	24%	-2	-16%	-2	-3%	-17%
